Measured values as given in PubChem BioAssay (NCI).
Where “and” joins values, the source holds several entries; their conditions need not be identical. Equal entries are not always repeated. About 79,000 compounds went through this panel and 15% of them were active in at least one assay; those are over-represented in the sample as a whole. Some compounds were tested as several samples or in several runs, with calls that do not always agree. Calls of active or inactive are those of the source. Rule as the data show it: active = growth inhibition above about 70%; inactive = the rest.

How the values were obtained:
[1] = NCI Yeast Anticancer Drug Screen. Data for the rad52 strain (AID 147);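 also: 0% = growth of vehicle-treated control cultures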; conditions: S. cerevisiae rad52 mutant growth inhibition, stronger effect = higher value
Procedure, shortened: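 Compounds are applied to a genetically defined yeast strain lacking normal DNA damage repair, and inhibition of growth is expressed relative to cultures given vehicle only.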

[2] = NCI Yeast Anticancer Drug Screen. Data for the wt1 strain (AID 149);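 also: 0% = growth of vehicle-treated wt1 cultures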; conditions: S. cerevisiae wt1 strain (SPY 50644) growth inhibition, stronger effect = higher value
Procedure, shortened: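 Compounds are added to wt1 yeast cultures. Growth is then measured. Inhibition is expressed relative to vehicle-treated controls.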

[3] = NCI Yeast Anticancer Drug Screen. Data for the rad50EPP+ strain (AID 151);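 also: 0% = growth of vehicle-treated control cultures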; conditions: S. cerevisiae rad50 mutant strain, stronger effect = higher value
Procedure, shortened: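 Compounds were applied to the rad50EPP+ yeast strain, which bears a defined DNA repair alteration, and growth inhibition was determined relative to vehicle-treated cultures.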

[4] = NCI Yeast Anticancer Drug Screen. Data for the mgt1 strain (AID 153); conditions: S. cerevisiae mgt1 mutant growth inhibition, stronger effect = higher value
Procedure, shortened: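 Strain: mgt1 yeast, one of a set carrying defined DNA damage repair or cell cycle control alterations. Compound-treated growth compared with vehicle.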

[5] = NCI Yeast Anticancer Drug Screen. Data for the rad50 strain (AID 155);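 also: 0% = growth of vehicle-only cultures of the same strain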; conditions: S. cerevisiae rad50 strain growth inhibition, stronger effect = higher value
Procedure, shortened: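 Inhibition values express reduced yeast growth in compound-treated cultures relative to vehicle-treated controls.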

[6] = NCI Yeast Anticancer Drug Screen. Data for the mec2-1 strain (AID 157); conditions: S. cerevisiae mec2-1 strain, stronger effect = higher value
Procedure, shortened: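 Strain: mec2-1 (DNA repair/cell cycle alteration). Compound exposure, then growth measured; inhibition expressed relative to vehicle.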

[7] = NCI Yeast Anticancer Drug Screen. Data for the rad14 strain (AID 159);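 also: 0% = growth of vehicle-treated control cultures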; conditions: S. cerevisiae rad14 strain growth inhibition, stronger effect = higher value
Procedure, shortened: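 A mutant yeast strain defective in DNA damage repair is treated with compound; inhibition of its growth is scored against untreated, vehicle-exposed cultures.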

[8] = NCI Yeast Anticancer Drug Screen. Data for the sgs1 mgt1 strain (AID 161);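 also: 0% = growth of cultures given vehicle only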; conditions: S. cerevisiae sgs1 mgt1 strain, stronger effect = higher value
Procedure, shortened: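 Test agents were incubated with a DNA-repair-mutant yeast strain. Growth was then read and compared against vehicle-treated controls.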

[9] = NCI Yeast Anticancer Drug Screen. Data for the CLN2oe strain (AID 163);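 also: 0% = growth of vehicle-only control cultures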; conditions: S. cerevisiae CLN2oe strain, stronger effect = higher value
Procedure, shortened: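 Growth of a genetically modified yeast strain is measured after compound exposure and compared with cultures given vehicle alone.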

[10] = NCI Yeast Anticancer Drug Screen. Data for the cln2 rad14 strain (AID 165);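 also: 0% = growth equal to vehicle treated cultures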; conditions: S. cerevisiae cln2 rad14 strain, stronger effect = higher value
Procedure, shortened: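 Compounds are applied to the cln2 rad14 yeast strain, and growth is then compared with that of vehicle-treated cultures to give inhibition.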

[11] = NCI Yeast Anticancer Drug Screen. Data for the wt2 strain (AID 169);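 also: 0% = growth of vehicle-treated yeast cultures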; conditions: S. cerevisiae wt2 strain growth inhibition, stronger effect = higher value
Procedure, shortened: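 This strain belongs to a panel of yeast strains with defined genetic alterations in DNA damage repair or cell cycle control. Compounds are applied, and growth inhibition is measured against vehicle-treated cultures.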

[12] = NCI Yeast Anticancer Drug Screen. Data for the mlh1 strain (AID 171);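 also: 0% = growth of vehicle-treated control cultures of the same strain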; conditions: S. cerevisiae mlh1 strain growth inhibition, stronger effect = higher value
Procedure, shortened: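 Growth of the mutant yeast strain after compound exposure, expressed as inhibition relative to vehicle-only controls.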

[13] = NCI Yeast Anticancer Drug Screen. Data for the sgs1 strain (AID 173);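 also: 0% = growth of vehicle-only control cultures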; conditions: S. cerevisiae sgs1 mutant, stronger effect = higher value
Procedure, shortened: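 Growth of a yeast strain bearing a defined genetic alteration is measured after compound treatment. Inhibition is expressed relative to vehicle-only controls.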

[14] = NCI Yeast Anticancer Drug Screen. Data for the mlh1 rad18 strain (AID 175); conditions: S. cerevisiae mlh1 rad18 strain growth inhibition, stronger effect = higher value
Procedure, shortened: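 Read-out is yeast growth inhibition, calculated against vehicle-only controls. The compound was applied to a strain engineered with DNA damage repair alterations.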

[15] = NCI Yeast Anticancer Drug Screen. Data for the rad18 strain (AID 177); conditions: S. cerevisiae rad18 mutant growth inhibition, stronger effect = higher value
Procedure, shortened: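 Growth of the mutant yeast strain after compound exposure, normalised to vehicle-only cultures.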

[16] = NCI Yeast Anticancer Drug Screen. Data for the bub3 strain (AID 167); conditions: S. cerevisiae bub3 mutant strain, stronger effect = higher value
Procedure, shortened: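 Steps: expose the mutant yeast strain to compound; grow alongside vehicle-treated cultures; measure growth; express inhibition against the vehicle cultures.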

[17] = at 5.0 µM (retest, dose inferred, filed as 0.5)
[18] = at 50.0 µM (retest, dose inferred, filed as 5.0)

Measured: growth inhibition

Cc1nc2c(Br)cc(Br)cc2c(=O)n1-c1ccccc1NC1OCC(O)C(O)C1O (stereo not drawn)
91.5% (active) and 60.1% (inactive): [10]; at 50.0 µM
70.8% (active) and 22.4% (inactive): [6]; at 50.0 µM
active: [1]; at 100.0 µM 97% | [2]; at 100.0 µM 93% | [4]; at 100.0 µM 97% | [5]; at 50.0 µM 94.5% and 89.8% | [5]; at 100.0 µM 96% | [6]; at 100.0 µM 96% | [7]; at 100.0 µM 94% | [9]; at 33.0 µM 72% | [9]; at 100.0 µM 97% | [10]; [18] 95% and 85% | [11]; at 100.0 µM 96% | [12]; at 100.0 µM 92% | [13]; at 100.0 µM 88% | [14]; [18] 93% and 74% | [14]; at 50.0 µM 95.2% and 82.2% | [15]; at 100.0 µM 97%
74% (active) and 68% (inactive): [5]; [18]
75% (active) and 23% (inactive): [6]; [18]
inactive: [1]; at 1.2 µM 1% | [1]; at 3.7 µM 4% | [1]; at 11.0 µM 25% | [1]; at 33.0 µM 44% | [2]; at 1.2 µM -50% | [2]; at 3.7 µM 3% | [2]; at 11.0 µM 9% | [2]; at 33.0 µM 28% | [3]; at 1.2 µM 37% | [3]; at 3.7 µM 36% | [3]; at 11.0 µM 17% | [3]; at 33.0 µM 20% | [3]; at 100.0 µM 8% | [4]; at 1.2 µM 25% | [4]; at 3.7 µM 21% | [4]; at 11.0 µM 20% | [4]; at 33.0 µM 39% | [5]; at 1.2 µM 0% | [5]; at 3.7 µM 6% | [5]; [17] 10% and 17% | [5]; at 11.0 µM 18% | [5]; at 33.0 µM 63% | [6]; at 1.2 µM 7% | [6]; at 3.7 µM 9% | [6]; [17] 10% and 22% | [6]; at 11.0 µM 14% | [6]; at 33.0 µM 38% | [7]; at 1.2 µM 2% | [7]; at 3.7 µM 4% | [7]; at 11.0 µM 16% | [7]; at 33.0 µM 39% | [8]; [17] 12% and 11% | [8]; [18] 13% and 24% | [9]; at 1.2 µM 40% | [9]; at 3.7 µM 35% | [9]; at 11.0 µM 44% | [10]; [17] 40% and -2% | [11]; at 1.2 µM 2% | [11]; at 3.7 µM 4% | [11]; at 11.0 µM 10% | [11]; at 33.0 µM 43% | [12]; at 1.2 µM 0% | [12]; at 3.7 µM 4% | [12]; at 11.0 µM 12% | [12]; at 33.0 µM 36% | [13]; at 1.2 µM 2% | [13]; at 3.7 µM 5% | [13]; at 11.0 µM 13% | [13]; at 33.0 µM 41% | [14]; [17] -23% and 18% | [15]; at 1.2 µM 42% | [15]; at 3.7 µM 41% | [15]; at 11.0 µM 41% | [15]; at 33.0 µM 62%
88.5% (active) and 61.5% (inactive): [8]; at 50.0 µM

CC(C)=NOC(=O)Nc1ccc(Cl)cc1
active: [3]; at 33.0 µM 79% | [3]; at 100.0 µM 95% | [4]; at 100.0 µM 74% | [5]; [17] 87% | [5]; [18] 98% | [6]; [17] 76% | [6]; [18] 99% | [8]; [18] 92% | [8]; at 50.0 µM 72.8% | [10]; [17] 77% | [10]; [18] 90% | [16]; [18] 81% | [11]; at 100.0 µM 79% | [12]; at 100.0 µM 83% | [13]; at 100.0 µM 84% | [14]; [18] 99% | [15]; at 100.0 µM 72%
inactive: [1]; at 1.2 µM 1% | [1]; at 3.7 µM -7% | [1]; at 11.0 µM -8% | [1]; at 33.0 µM 15% | [1]; at 100.0 µM 66% | [2]; at 1.2 µM -24% | [2]; at 3.7 µM -27% | [2]; at 11.0 µM -21% | [2]; at 33.0 µM -18% | [2]; at 100.0 µM 14% | [3]; at 1.2 µM -32% | [3]; at 3.7 µM 18% | [3]; at 11.0 µM 23% | [4]; at 1.2 µM -41% | [4]; at 3.7 µM -60% | [4]; at 11.0 µM -56% | [4]; at 33.0 µM -11% | [5]; at 1.2 µM 2% | [5]; at 3.7 µM 11% | [5]; at 11.0 µM -3% | [5]; at 33.0 µM 28% | [5]; at 50.0 µM 58.2% | [5]; at 100.0 µM 67% | [6]; at 1.2 µM -40% | [6]; at 3.7 µM -26% | [6]; at 11.0 µM -24% | [6]; at 33.0 µM -7% | [6]; at 50.0 µM 29.9% | [6]; at 100.0 µM 47% | [7]; at 1.2 µM -48% | [7]; at 3.7 µM -50% | [7]; at 11.0 µM -30% | [7]; at 33.0 µM -25% | [7]; at 100.0 µM 45% | [8]; [17] 0% | [10]; at 50.0 µM 37.2% | [16]; at 1.2 µM -12% | [16]; at 3.7 µM -1% | [16]; [17] 28% | [16]; at 11.0 µM 0% | [16]; at 33.0 µM 8% | [16]; at 50.0 µM 47% | [16]; at 100.0 µM 64% | [11]; at 1.2 µM -34% | [11]; at 3.7 µM -25% | [11]; at 11.0 µM -21% | [11]; at 33.0 µM 5% | [12]; at 1.2 µM -25% | [12]; at 3.7 µM -17% | [12]; at 11.0 µM -22% | [12]; at 33.0 µM 21% | [13]; at 1.2 µM -16% | [13]; at 3.7 µM -12% | [13]; at 11.0 µM -14% | [13]; at 33.0 µM 33% | [14]; [17] 61% | [14]; at 50.0 µM 46.7% | [15]; at 1.2 µM -32% | [15]; at 3.7 µM -38% | [15]; at 11.0 µM -39% | [15]; at 33.0 µM 10%
